Assay results: PubChem BioAssay (NCATS)
“And” between values parts separate entries of the source, which are not always exact repeats. Identical values can stand only once. Records with an inconclusive call do not appear. The source made the active and inactive calls. Unless noted, calls come from the whole dose curve; as a rule, active = well fitted curve in the direction sought with a large enough effect; inconclusive = small, poorly fitted or top-dose-only effect, or another doubt; inactive = no such curve, though single readings can be large; an effect the other way counts as inactive or inconclusive.

Assays:
[1] = S16 Schwann cell PMP22 intronic element beta-lactamase assay (AID 624044; calls by dose curve;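 note: 0% = DMSO and -100% = potassium clavulanate positive control; nearly all actives have a fitted effect of over 15% in size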)
Method in brief: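 Beta-lactamase reporter under a PMP22 intronic regulatory element in stable S16 rat Schwann cells; 24 h compound exposure. 460 nm blue signal normalized between DMSO (0%) and potassium clavulanate, with 535 nm FRET tracking viability; curves classed by r2 and response.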

[2] = qHTS Assay for Identification of Small Molecule Agonists for NFkB Signaling Pathway. (AID 624478);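 note: compounds tested together with TNF alpha at its EC50 of 10 pM; 0% is about no effect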
Method in brief: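 Read-out: 460/530 nm emission at 405 nm excitation after 2 h LiveBLAzer loading; ME-180 NFkB-bla reporter cells exposed 5 h at 37 C to compounds with 10 pM TNF alpha final.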

[3] = qHTS Assay for Identification of Small Molecule Antagonists for NFkB Signaling Pathway. (AID 624479; calls by dose curve;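 note: pathway stimulated with TNF alpha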; note: potency is the fitted concentration of half-maximal effect)
[4] = Cytotoxicity counterscreen for NFkB agonists and antagonists (AID 624476);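 note: cells exposed to compound for 48 hours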; note: potency is the fitted concentration of half-maximal effect
[5] = Cell Proliferation Assay against the TMD8 Cell Line (Caspase readout at 16 hrs) (AID 651712); note: potency is the fitted concentration of half-maximal effect
Method in brief: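 16 h, 37 °C, TMD8 (500 cells/well), RPMI/5% FBS no phenol red; Caspase-Glo 3/7, 15 min RT, luminescence; %act: DMSO 0, bortezomib 9.2 uM final 100.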

[6] = Cell Proliferation Assay against the TMD8 Cell Line (Caspase readout at 8 hrs) (AID 651713);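 note: 0% = DMSO and 100% = 9.2 µM bortezomib caspase signal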
Method in brief: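 Apoptosis readout: caspase 3/7 luminescence (Caspase-Glo), 15 min RT. Cells: TMD8, 500/well, RPMI + 5% FBS, no phenol red. Exposure 8 h, 37C. % activity vs DMSO = 0, bortezomib 9.2 uM final = 100.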

[7] = S16 Schwann cell PMP22 intronic element firefly luciferase assay (AID 624032); note: nearly all actives have a fitted effect of over 30% in size; note: potency is the fitted concentration of half-maximal effect
Method in brief: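 Rat S16 Schwann cells stably carrying a PMP22 intronic element-driven Fluc reporter were seeded overnight, then exposed to compounds for 24 h at 37 °C. Luminescence was normalized to PTC124 (positive control) and DMSO (0% activity).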

[8] = qHTS assay for small molecule agonists of the antioxidant response element (ARE) signaling pathway (AID 651741; active = well fitted activation curve with a large enough effect in the signal ratio; the % refers to the signal ratio; note: % of control where 0% means no effect)
Method in brief: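 Beta-lactamase reporter expression driven by the antioxidant response element in HepG2 cells was detected by fluorescence with LiveBLAzer B/G FRET substrate (2 h, room temperature) following 16 h compound treatment at 37 C.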

[9] = qHTS assay for small molecule activators of the p53 signaling pathway (AID 651743; active = well fitted activation curve with a large enough effect in the signal ratio, not every such curve was filed as active; the % refers to the signal ratio; note: series mostly up to about 92 µM; % of control where 0% means no effect); conditions: HCT-116 p53RE-bla, beta-lactamase FRET ratio, 16 h; activation: hits give high values
Method in brief: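 Here HCT-116 cells with an integrated p53-responsive beta-lactamase gene were incubated with compounds (16 hours, 37 C) after a 5-hour plating period; beta-lactamase activity was detected as fluorescence intensity via B/G FRET substrate.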

[10] = biological target: Tumor necrosis factor (Homo sapiens) (UniProt P01375); assay: qHTS assay to identify small molecules that stimulate Tumor Necrosis Factor-alpha (TNF-alpha) secretion (AID 651757; active = well fitted curve in the direction sought with a large enough effect in the signal ratio; the % refers to the signal ratio; note: 0% is about no effect)
Method in brief: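 THP-1 cells, 3000/well; compound 17 hrs, 37 C; add cryptate/XL665 anti-TNF-alpha antibody pair; 3 hr RT; TR-FRET (HTRF) read of secreted TNF-alpha. Quantitative HTS format.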

[11] = qHTS assay for environmental chemicals that activate the Aryl hydrocarbon Receptor (AhR) signaling pathway (AID 651777); conditions: 1A2-DRE human hepatoma cells, luciferase, 24 h; hits give high values; note: % of control where 0% means no effect; nearly all actives have a fitted effect of over 15% in size
Method in brief: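 Following a 24 hr incubation with test chemicals at 37 C and 5% CO2, 1A2-DRE human hepatoma cells received One-Glo reagent; after 30 min at room temperature, luciferase output reflected CYP1A2 induction via AhR.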

[12] = biological target: Peroxisome proliferator-activated receptor alpha (Homo sapiens) (UniProt Q07869); assay: qHTS assay for small molecule agonists of the peroxisome proliferator-activated receptor alpha (PPARalpha) signaling pathway (AID 651778); conditions: PathHunter PPARalpha complementation, chemiluminescence, 6 h; max response: hits give high values; note: % of control where 0% means no effect
Method in brief: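 Cells plated at 2,000/well and held overnight at 37 C, 5% CO2, then compound added by pin tool for 6 hr; after PathHunter detection reagent and 60 min at room temperature, chemiluminescence from enzyme complementation was read.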

[13] = qHTS assay for small molecule activators of the nuclear factor-kappa B (NF-kB) signaling pathway (AID 651749; active = well fitted activation curve with a large enough effect in the signal ratio; the % refers to the signal ratio; note: series mostly up to about 77 µM; % of control where 0% means no effect); conditions: NF-kB-bla ME-180 cells, beta-lactamase FRET ratio, 16 h; hits give high values
Method in brief: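 Beta-lactamase reporter expression, controlled by NF-kB response elements in ME-180 cells, was quantified fluorometrically via FRET disruption; cells at 2,000/well had been incubated with 23 nL test compound for 16 hr.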

[14] = qHTS assay for small molecule disruptors of the mitochondrial membrane potential - 1 hr assay (AID 651754; calls by dose curve; note: % is set by controls: 0 for no effect and ±100 for the full control effect; nearly all actives have a fitted effect of over 35% in size)
Method in brief: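 Read-out: dye fluorescence at 490 nm ex/535 nm em (monomers) and 540 nm ex/590 nm em (aggregates) in HepG2 cells. Compound exposure 1 hr at 37C, followed by 30 min dye loading.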

[15] = qHTS assay for small molecule disruptors of the mitochondrial membrane potential - 5 hr assay (AID 651755; calls by dose curve; note: % is set by controls: 0 for no effect and ±100 for the full control effect; nearly all actives have a fitted effect of over 40% in size)
Method in brief: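 Seed HepG2 overnight, add compound, incubate 5 hr at 37C and 5% CO2, stain 30 min with Mito-MPS, then measure monomer (490/535 nm) and aggregate (540/590 nm) fluorescence.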

Sequence of Tumor necrosis factor (Homo sapiens) (P01375 whole entry, looked up): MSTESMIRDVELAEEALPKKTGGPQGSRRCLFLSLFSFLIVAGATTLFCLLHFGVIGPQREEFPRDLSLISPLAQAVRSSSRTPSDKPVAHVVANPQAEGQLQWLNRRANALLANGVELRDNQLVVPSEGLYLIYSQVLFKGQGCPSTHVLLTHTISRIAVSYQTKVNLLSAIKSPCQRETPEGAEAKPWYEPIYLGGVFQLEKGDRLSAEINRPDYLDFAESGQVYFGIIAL
Sequence of Peroxisome proliferator-activated receptor alpha (Homo sapiens) (Q07869 whole entry, looked up): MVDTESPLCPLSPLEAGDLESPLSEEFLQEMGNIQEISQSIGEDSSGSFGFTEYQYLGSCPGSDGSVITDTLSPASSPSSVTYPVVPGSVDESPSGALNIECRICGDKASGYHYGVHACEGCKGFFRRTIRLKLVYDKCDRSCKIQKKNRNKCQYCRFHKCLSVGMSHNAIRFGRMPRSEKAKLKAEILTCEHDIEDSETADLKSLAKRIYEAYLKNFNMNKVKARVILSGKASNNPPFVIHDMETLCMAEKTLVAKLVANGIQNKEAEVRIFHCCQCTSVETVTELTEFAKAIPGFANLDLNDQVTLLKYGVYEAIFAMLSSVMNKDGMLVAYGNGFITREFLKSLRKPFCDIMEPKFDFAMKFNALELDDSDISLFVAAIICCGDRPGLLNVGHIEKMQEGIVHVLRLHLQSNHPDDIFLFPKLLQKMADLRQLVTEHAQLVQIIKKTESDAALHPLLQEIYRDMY

O=S(=O)(O)c1ccc2c(N=Nc3ccc(S(=O)(=O)O)c4ccccc34)c(O)c(S(=O)(=O)O)cc2c1
inactive: Potency [1]

CNC1CCN(C(Cc2cccc(-c3ccncc3)c2)C(=O)c2sc3c(F)ccc(F)c3c2Cl)CC1 (configuration not stated)
inactive: outcome [2] | Potency [3]

Cc1nnc(C(C)C)n1C1CC2CCC(C1)N2CC[C@H](NC(=O)C1CCC(F)(F)CC1)c1ccccc1 (some centres not stated)
inactive: Potency [4] | outcome [2] | Potency [3] | Potency [5] | Potency [6]

CCCCCCCC(=O)O
inactive: Potency [7] | Potency [8] | activation [9] -2.15% and 0.705% | outcome [10] | activation [11] 0.292% and -0.546% | max response [12] -0.533% and 5%

C[C@@H]1CCN(C(=O)CC#N)C[C@@H]1N(C)c1ncnc2[nH]ccc12
inactive: Potency [4] | outcome [2] | Potency [5] | Potency [6]

Nc1ccn([C@H]2CS[C@@H](CO)O2)c(=O)n1
inactive: Potency [8] | activation [9] -1.09% | activation [13] -1.13% | outcome [14] | outcome [15] | outcome [10] | activation [11] 0.73% | max response [12] -3.53%

NC(=O)Nc1cc(-c2ccc(CN3CCOCC3)c(F)c2)sc1C(=O)N[C@H]1CCCNC1
active: Potency [4] 0.59 µM | Potency [3] 4.73 µM | Potency [5] 0.0469 µM
inactive: outcome [2]

CC(C)(C)NC(=O)[C@@H]1C[C@@H]2CCCC[C@@H]2CN1C[C@@H](O)[C@H](Cc1ccccc1)NC(=O)[C@H](CC(N)=O)NC(=O)c1ccc2ccccc2n1
active: Potency [7] 12.8 µM
inactive: outcome [14] | outcome [15] | outcome [10] | activation [11] 0.529% | max response [12] -0.457%

CO[C@H]1C[C@@H]2CC[C@@H](C)[C@@](O)(O2)C(=O)C(=O)N2CCCC[C@H]2C(=O)O[C@H]([C@H](C)C[C@@H]2CC[C@@H](OCCO)[C@H](OC)C2)CC(=O)[C@H](C)/C=C(\C)[C@@H](O)[C@@H](OC)C(=O)[C@H](C)C[C@H](C)/C=C/C=C/C=C/1C
inactive: Potency [1]
